# Screening results: PubChem, National Center for Advancing Translational Sciences (NCATS)
# Rows were chosen to be rich in hits. Some 3.6% of all compounds tested hit in one or more screens of this group.
# Sm TGR block: qHTS Assay for the Inhibitors of Schistosoma Mansoni Peroxiredoxins | Schistosoma mansoni thioredoxin glutathione reductase (TGR), Q962Y6 | AID 485364, 2010 | purified TGR, DTNB reduction, TNB absorbance 405 nm | actives 3% (n = 360,000) | Potency, µM (top dose mostly 114 µM), inactives show top-dose activity change, negative = inhibition, hits mostly inhibitors; note: nearly all actives have a fitted effect of over 60% in size
#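 First, TGR (20 nM dispensed) and NADPH were mixed with compound. Second, a 15 min room-temperature incubation followed. Third, further NADPH and then DTNB were added to start the reaction. Finally, TNB absorbance was monitored kinetically.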
# Giardia FBPA inh-1: qHTS Assay for Inhibitors of Fructose-1,6-bisphosphate Aldolase from Giardia Lamblia. purified Giardia FBPA. actives 0.71% (n = 290,000). Potency, µM (doses to about 59.6 µM), for the others: at the top dose activity, negative = inhibition, most hits filed as inhibitors; note: nearly all actives have a fitted effect of over 55% in size
# Target sequence (A8B2U2 whole entry, looked up): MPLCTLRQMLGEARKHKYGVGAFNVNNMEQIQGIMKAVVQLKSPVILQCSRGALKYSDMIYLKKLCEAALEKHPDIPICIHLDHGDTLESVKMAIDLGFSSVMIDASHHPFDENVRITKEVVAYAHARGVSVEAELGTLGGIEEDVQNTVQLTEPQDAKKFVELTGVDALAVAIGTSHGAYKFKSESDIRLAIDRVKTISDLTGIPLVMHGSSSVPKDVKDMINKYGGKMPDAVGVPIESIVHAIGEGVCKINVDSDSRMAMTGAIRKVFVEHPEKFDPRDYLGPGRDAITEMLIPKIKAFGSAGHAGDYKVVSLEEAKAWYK
#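 Giardia FBPA (40 nM reagent) was preincubated 10 min at RT with compound (up to 57.5 uM final), then substrate plus GAPDH/TPI/NAD/arsenate coupling system with diaphorase/resazurin was added; resorufin fluorescence (525/598 nm) was read after 20 min.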
# AmpC inh detg: qHTS Inhibitors of AmpC Beta-Lactamase (assay with detergent). actives 0.041% (n = 370,000). Potency, µM (top dose mostly 114 µM), without a hit: top-dose activity change, negative = inhibition, hits mostly inhibitors. P00811. AmpC hydrolysis of nitrocefin, absorbance 480 nm, 0.01% Triton;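 note: 0% = no-compound wells and -100% = no-enzyme wells; nearly all actives have a fitted effect of over 25% in size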
#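 20 mM phosphate pH 7.0 + 0.01% (detergent screen) or 0.0001% Triton X-100; 5.3 nM AmpC reagent; cpd preinc 15 min RT; nitrocefin (800 uM stock) to start; A480 q20 s × 4 min; Activity was normalised to no-enzyme and no-compound control wells.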
# AmpC inh no detg: qHTS Inhibitors of AmpC Beta-Lactamase (assay without detergent); AmpC nitrocefin hydrolysis, absorbance 480 nm, 0.0001% Triton; P00811; actives 0.52% (n = 330,000); Potency, µM (top dose mostly 57.1 µM), for inactives: at the highest dose activity change, negative = inhibition, most hits filed as inhibitors;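 note: plate controls were no compound for no effect and no enzyme for full effect; nearly all actives have a fitted effect of over 20% in size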
#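 20 mM phosphate pH 7.0 + 0.01% (detergent screen) or 0.0001% Triton X-100; 5.3 nM AmpC reagent; cpd preinc 15 min RT; nitrocefin (800 uM stock) to start; A480 q20 s × 4 min; Activity was normalised to no-enzyme and no-compound control wells.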
# Giardia growth: qHTS Assay for Inhibitors of Fructose-1,6-bisphosphate Aldolase from Giardia Lamblia: Giardia lamblia growth inhibition. shares compounds with Giardia FBPA inh-1. Giardia lamblia trophozoite growth inhibition. Potency, µM (doses to about 57.5 µM), for inactives: at the top dose activity change, negative = inhibition, actives largely listed as inhibitors. actives 5% (n = 1,500);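 note: trophozoites exposed to compound for 48 h at 37 °C; nearly all actives have a fitted effect of over 70% in size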
# Mammalian tox: qHTS Assay for Inhibitors of Fructose-1,6-bisphosphate Aldolase from Giardia Lamblia: Mammalian cellular toxicity. shares compounds with Giardia FBPA inh-1. mammalian cell viability counter-screen, qHTS. Potency, µM (highest dose often 57.5 µM), for the others: at the top dose viability change, negative = toxicity, hits mostly inhibitors. actives 4% (n = 1,500);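 note: Chinese hamster ovary cells used as mammalian cytotoxicity surrogate; viability measured as cellular ATP by luminescence; compound exposure lasted 48 h before reading; nearly all actives have a fitted effect of over 60% in size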
# Giardia FBPA inh-2: qHTS Assay for Inhibitors of Fructose-1,6-bisphosphate Aldolase from Giardia Lamblia: Primary screen confirmation; shares compounds with Giardia FBPA inh-1; purified Giardia aldolase enzyme activity, qHTS; Potency, µM (doses to about 57.5 µM), without a hit: at the top dose activity change, negative = inhibition, actives largely listed as inhibitors; actives 5% (n = 1,500); AID 2787, 2010; note: nearly all actives have a fitted effect of over 45% in size
# Rabbit FBPA inh: qHTS Assay for Inhibitors of Fructose-1,6-bisphosphate Aldolase from Giardia Lamblia: Rabbit FBPA Selectivity; shares compounds with Giardia FBPA inh-1; Rabbit muscle FBPA enzyme inhibition, selectivity counter-screen; Potency, µM (highest dose often 57.5 µM), inactives show at the highest dose activity, negative = inhibition, hits mostly inhibitors; actives 4% (n = 1,500); AID 2794, 2010; note: nearly all actives have a fitted effect of over 60% in size
# Target sequence (P00883 whole entry, looked up): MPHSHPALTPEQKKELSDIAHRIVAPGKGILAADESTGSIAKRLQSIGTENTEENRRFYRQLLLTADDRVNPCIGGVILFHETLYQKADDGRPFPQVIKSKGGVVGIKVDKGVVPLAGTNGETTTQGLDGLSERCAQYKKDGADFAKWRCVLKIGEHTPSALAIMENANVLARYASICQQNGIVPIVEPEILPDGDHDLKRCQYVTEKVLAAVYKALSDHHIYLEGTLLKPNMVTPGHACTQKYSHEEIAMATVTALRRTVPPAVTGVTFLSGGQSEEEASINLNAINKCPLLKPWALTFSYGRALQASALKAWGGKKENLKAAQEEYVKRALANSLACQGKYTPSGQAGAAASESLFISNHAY
# GAPDH counter: qHTS Assay for Inhibitors of Fructose-1,6-bisphosphate Aldolase from Giardia Lamblia: Coupling assay counterscreen confirmation | shares compounds with Giardia FBPA inh-1 | GAPDH coupling enzyme counterscreen, biochemical, qHTS | Potency, µM (series often up to 57.5 µM), for inactives: at the top dose activity change, negative = inhibition, hits mostly inhibitors | actives 6% (n = 1,500) | AID 2795, 2010; note: nearly all actives have a fitted effect of over 55% in size
# Starred values were filed as active, the others as inactive; ? = inconclusive; / = not tested or not shown; [ ] = remark or other dose. Calls come from the whole dose curve; as a rule, active = well fitted curve in the direction sought with a large enough effect; inconclusive = small, poorly fitted or top-dose-only effect, or another doubt; inactive = no such curve, though single readings can be large; an effect the other way counts as inactive or inconclusive. Unless noted, % is set by controls: 0 for no effect and ±100 for the full control effect; potency is the fitted concentration of half-maximal effect.
SMILES,Sm TGR block,Giardia FBPA inh-1,AmpC inh detg,AmpC inh no detg,Giardia growth,Mammalian tox,Giardia FBPA inh-2,Rabbit FBPA inh,GAPDH counter
COc1ccccc1CCC(=O)OCC(=O)Nc1ccc(C(N)=O)cc1,7%,-7%,-3%,-10%,/,/,/,/,/
Cc1cc(Cl)ccc1N=c1ssnc1Cl,?,16µM*,-7%,-31%,-21%,7%,-1%,-3%,21%
CN(c1ccccc1)S(=O)(=O)c1ccc(C(=O)Nc2nnc(C3=COCCO3)o2)cc1,-3%,11µM*,3%,-44%,?,22%,3%,15%,-9%
COc1cc(Cl)ccc1NC(=S)N(CCN1CCOCC1)C1CCN(C(C)=O)CC1,6%,18µM*,6%,58%,-7%[10.4 µM],4%,6%,1%,5%
O=C(Nc1ccc(C(=O)OCc2cc(=O)n3nc(C4CC4)sc3n2)cc1)c1ccccc1,3%,/,0%,/,/,/,/,/,/
O=c1oc2c(O)c(O)cc3c(=O)oc4c(O)c(O)cc1c4c23,-28%,2µM*,?,-36%,15%,4%,?,?,?
COc1ccc(-c2ccc(-c3nc4c(c(=O)[nH]c(=O)n4Cc4ccccc4)n3C)o2)c([N+](=O)[O-])c1,-24%,?,4%,-2%,/,/,/,/,/
O=C(N/N=C/c1ccccn1)c1cc(-c2ccccc2Cl)n[nH]1,3%,16µM*,4%,-45%,-19%,-8%,-8%,-14%,-18%
CCCOc1ccc(C(=O)Nc2ccc3nn(-c4ccc(OC)c(Cl)c4)nc3c2)cc1,4%,/,15%,/,/,/,/,/,/
CC(=O)Nc1cccc(/C(C)=N/NC(N)=S)c1,-4%,18µM*,-8%,-12%,14%,-20%,7%,3%,7%
C[C@H](NC(=O)c1cc2c(cn1)[nH]c1ccccc12)C(=O)O,10%,-19%,-2%,-32%,-1%[38.3 µM],-9%,-12%,-5%,-7%
COc1ccc(-c2cc(-c3ccco3)[nH]c(=O)c2C#N)cc1,3.2µM*,20µM*,-11%,-36%,-29%,-7%,-12%,-1%,-1%
COC(=O)c1cc(OC)c(OC)cc1NC(=S)NC(=O)c1ccco1,11µM*,13µM*,2%,0%,18%,-16%,0%,3%,14%
COc1ccc2nc(Sc3c([N+](=O)[O-])nc(C)n3Cc3ccccc3)[nH]c2c1,-54%,-3%,?,-37%,/,/,/,/,/
O=C(CSc1n[nH]c(-c2cccnc2)n1)Nc1ccccc1[N+](=O)[O-],2%,25µM*,-4%,-38%,?,-7%,-6%,2%,5%
Cc1ncoc1C(=O)Nc1ncc([N+](=O)[O-])s1,-10%,18µM*,-10%,-46%,?,-18%,1%,2%,11%
O=C(Nc1ccc2oc(=O)ccc2c1)c1ccc(-c2ccccc2[N+](=O)[O-])o1,?,-14%,2%,-19%,/,/,/,/,/
CCOC(=O)C1=C(C)NC(=O)NC1c1ccc(-c2ccc(Cl)cc2)o1 (stereo unspecified),/,0%,-8%,-24%,/,/,/,/,/
O=c1c(CO)cc(CO)cc(CO)c1O,0%,?,-9%,-5%,-4%[38.3 µM],-10%,-23%,-10%,-16%
Cc1snnc1C(=O)NC(=S)Nc1ccccc1,8.9µM*,13µM*,-4%,-17%,26%,10%,4%,16%,2%
CCN1CCN(CCOCCOc2ccccc2-c2ccccc2)CC1,/,18µM*,-1%,47%,11%[10.4 µM],-9%,7%,-2%,2%
CC(C)CCn1c(=O)c2ccccc2n2c(CN3CCCC3)nnc12,6%,2%,-4%,9%[11.4 µM],/,/,/,/,/
CN(CC(=O)Nc1cc(Cl)ccc1C#N)C1CCS(=O)(=O)C1 (stereo unspecified),-10%,/,3%,-15%,/,/,/,/,/
CCOc1cc(C(=O)NC(=S)Nn2cnnc2)cc(OCC)c1OCC,-2%,16µM*,4%,-14%,?,3%,2%,14%,-8%
Cc1ccc(NC(=O)CN(C)C2CCCCC2)cc1Cl,8%,20µM*,-5%,31%,18%,2%,8%,2%,1%
SMILES,Sm TGR block,Giardia FBPA inh-1,AmpC inh detg,AmpC inh no detg,Giardia growth,Mammalian tox,Giardia FBPA inh-2,Rabbit FBPA inh,GAPDH counter
O=C(c1ccccc1)c1ccccc1N1C(=O)C=CC1=O,0.56µM*,16µM*,?,-3%,-7%[10.4 µM],7%,-10%,-19%,-21%
NS(=O)(=O)c1ccc(CNC(=S)Nc2ccc(F)c(Cl)c2)cc1,?,-15%,-3%,-29%,/,/,/,/,/
CCCCC1(C)NC(=S)N2N1C(=S)NC2(C)CCCC (stereo unspecified),-2%,16µM*,0%,-7%,?,21%,10%,2%,13%
Cc1nc(SCC(=O)c2ccccc2)n[nH]1,-3%,13µM*,-13%,-18%,11%,-11%,5%,10%,3%
COc1ccc(C[C@H]2CN3C(=NC[C@@H]3Cc3ccccc3)N2CCNC(=O)CCC2CCCCC2)cc1,-10%,2%,0%,110%,/,/,/,/,/
Cc1onc(-c2ccccc2)c1-c1nnc(CN2CCN(S(=O)(=O)c3ccccc3F)CC2)o1,4%,/,-2%,163%,/,/,/,/,/
COc1ccc(-c2ccnc3cc(C(=O)O)nn23)cc1,8%,18µM*,-3%,-10%,47%,23%,4%,0%,7%
